Assay outcomes from PubChem.
GCN5L2 inh: qHTS Assay for Inhibitors of GCN5L2; Potency, µM (doses to about 58.9 µM), without a hit: top-dose activity change, negative = inhibition, hits mostly inhibitors; GCN5L2 HAT assay, ThioGlo1 CoA-SH fluorescence; actives 0.21% (n = 390,000)
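Fluorescence readout, Ex340nm/Em540nm: ThioGlo1 (50uM final) reacts with free CoA thiol released as 20nM GCN5L2 acetylates H3(1-25) peptide (75uM) using acetyl-CoA (70uM). Compound and enzyme sat 15 min beforehand; 20 min room-temperature reaction.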
DT40 TDP1 CPT: qHTS for Inhibitors of human tyrosyl-DNA phosphodiesterase 1 (TDP1): qHTS in cells in presence of CPT. actives 12% (n = 420,000). Potency, µM (top dose mostly 46.2 µM), for inactives: at the top dose activity change, negative = growth inhibition, most hits filed as inhibitors. chicken DT40 Tdp1-/-;hTDP1 cells + 20 nM CPT, ATP luminescence, 48 h. AID 686979, 2013; also: nearly all actives have a fitted effect of over 55% in size
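Chicken DT40 Tdp1-/- cells complemented with human TDP1, 400 cells/well, exposed to compounds plus 20 nM camptothecin for at least 48 h at 37 C; viability read as ATP content by CellTiter-Glo luminescence.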
PLK1 PBD inh: qHTS for Inhibitors of PLK1-PDB (polo-like kinase 1 - polo-box domain): Primary Screen; Serine/threonine-protein kinase PLK1 (Homo sapiens), P53350; Plk1 PBD binding of FITC phosphopeptide, fluorescence polarization; Potency, µM, without a hit: max response, negative = inhibition, actives largely listed as inhibitors; actives 2.8% (n = 360,000); also: series mostly up to about 57 µM; nearly all actives have a fitted effect of over 65% in size
TDP1 inh: qHTS Assay for Inhibitors of Tyrosyl-DNA Phosphodiesterase (TDP1) | Potency, µM (top dose mostly 130 µM), for inactives: at the highest dose activity change, negative = inhibition, usual class: inhibitors | recombinant TDP1, AlphaScreen DNA substrate cleavage | actives 0.28% (n = 350,000); also: nearly all actives have a fitted effect of over 40% in size
Target sequence (Q9NUW8 whole entry, looked up): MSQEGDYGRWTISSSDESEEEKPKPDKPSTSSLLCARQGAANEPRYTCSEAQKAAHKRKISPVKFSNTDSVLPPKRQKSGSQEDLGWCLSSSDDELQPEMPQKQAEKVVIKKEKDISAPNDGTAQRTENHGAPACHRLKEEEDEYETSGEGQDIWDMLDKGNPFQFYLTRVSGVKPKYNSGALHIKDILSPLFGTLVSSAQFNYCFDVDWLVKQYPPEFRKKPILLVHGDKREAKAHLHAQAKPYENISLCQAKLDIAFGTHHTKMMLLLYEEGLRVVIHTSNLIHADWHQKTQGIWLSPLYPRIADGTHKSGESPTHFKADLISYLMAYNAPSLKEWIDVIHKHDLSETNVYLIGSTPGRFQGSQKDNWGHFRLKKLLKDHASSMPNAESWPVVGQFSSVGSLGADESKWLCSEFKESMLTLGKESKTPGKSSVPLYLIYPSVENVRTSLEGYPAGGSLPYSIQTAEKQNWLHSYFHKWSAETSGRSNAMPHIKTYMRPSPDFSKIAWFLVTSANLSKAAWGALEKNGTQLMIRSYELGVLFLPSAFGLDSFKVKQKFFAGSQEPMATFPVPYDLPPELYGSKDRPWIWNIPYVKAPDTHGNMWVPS
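Enzyme-compound mixtures sat 15 min at room temperature, followed by a 5 min reaction with 15 nM final substrate and 10 min with AlphaScreen beads. Recombinant human Tdp1 was used at 1 nM final.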
VDR inh: Inhibitors of the vitamin D receptor (VDR): qHTS; Vitamin D3 receptor (Homo sapiens), P11473; VDR-SRC2-3 peptide fluorescence polarization, 2 h; Potency, µM, for the others: max response, negative = inhibition, actives largely listed as inhibitors; actives 0.93% (n = 400,000); AID 504847, 2011
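VDR–SRC2-3 interaction, FP format. Cmpds 23 nl via pintool, brief spin, 2 h ambient incubation.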
TDP1 cell noCPT: qHTS for Inhibitors of human tyrosyl-DNA phosphodiesterase 1 (TDP1): qHTS in cells in absence of CPT. actives 15% (n = 420,000). Potency, µM (titrated, usually from 46.2 µM), without a hit: at the top dose activity change, negative = growth inhibition, actives largely listed as inhibitors. DT40 Tdp1-/- hTDP1 cells, no CPT, ATP luminescence, 48 h; also: nearly all actives have a fitted effect of over 55% in size
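Chicken DT40 Tdp1-/- cells stably complemented with human TDP1 were seeded at 400 cells/well with DMSO in place of 20 nM camptothecin. After compound pinning, cells grew at least 48 hr at 37 °C; viability read by CellTiter-Glo luminescence.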
An asterisk follows results filed as active; u = inconclusive; x = no result given; [ ] = dose if it differs, or a comment. Most compounds without a hit are left out; they make up all but 18% or so of the library. Calls follow the shape of the dose curve; as a rule, active = well fitted curve in the direction sought with a large enough effect; inconclusive = small, poorly fitted or top-dose-only effect, or another doubt; inactive = no such curve, though single readings can be large; an effect the other way counts as inactive or inconclusive. % is scaled to controls: 0 for no effect and ±100 for the full control effect; potency is read from the fitted curve at half-maximal effect.

SMILES | GCN5L2 inh | DT40 TDP1 CPT | PLK1 PBD inh | TDP1 inh | VDR inh | TDP1 cell noCPT
CCOCCn1c(=NC(=O)c2ccc3c(c2)OCCO3)sc2cc(OCC)ccc21 | -16% | u | x | 0% | 0% | 15µM*
Cc1cccc(Cc2c(C)nc3nc(SCC(=O)NC4CCCCC4)nn3c2C)c1 | -5% | -29% | x | 12% | 9% | -4%
COc1ccc(NC(=O)c2ccc3ccccc3n2)cc1S(=O)(=O)N1CCCCC1 | -13% | 21µM* | -6% | 8% | -15% | 16µM*
COc1ccc(Cn2cc(C(=O)c3ccc(C)c(C)c3)c(=O)c3ccccc32)cc1 | -7% | u | x | 1% | -12% | 16µM*
COc1ccc(S(=O)(=O)Nc2ccc3c(c2)C(=O)N([C@@H](C)CO)C[C@H](C)[C@H](CN(C)S(=O)(=O)c2ccc(F)cc2)O3)cc1 | -4% | u | -15% | 2% | 3% | u
CCCCCCCCCCCCC/C=C/[C@@H](O)[C@H](CO)N(C)C | -7% | -2%[4.12 µM] | x | 2% | 1% | 1%[4.12 µM]
CC(C)OC(=O)c1cccc(NC(=O)CSc2nnc(N)s2)c1 | -8% | -14% | -13% | 5% | 6% | -20%
CC(C)Nc1nc(NCCOc2ccccc2)c2sccc2n1 | x | 21µM* | -9% | x | x | 9.2µM*
CCOc1ccc(CNC(=O)Cn2cc3c(n2)-c2c(oc(C(=O)N4CCOCC4)c2C)CC3)cc1 | -1% | u | x | 3% | -3% | 21µM*
Cc1cc2c(s1)c1cnn(Cc3ccccc3F)c(=O)c1n2C(C)C | x | x | x | -8% | x | x
CC1(C(=O)NCc2cccs2)Cc2c(-c3ccc4c(c3)OCO4)ccnc2O1 (stereo unspecified) | x | 1.3µM* | -9% | x | x | 2.3µM*
CCC(CN)CC(C)CCNCC(O)CNCC(C)CC(CC)CN (stereo unspecified) | x | -1% | x | x | x | 3%
COc1ccccc1NC(=O)c1cnc(SCC(=O)NCC2CCCO2)n(C)c1=O (stereo unspecified) | -14% | 10µM* | -14% | 0% | u | u
O=C1CCCCC1(CCc1ccncc1)CCc1ccncc1 | x | 18µM* | 6% | x | -7% | 12µM*
COc1ccccc1CNC(=O)C(=O)NCC(c1cccs1)S(=O)(=O)c1ccc(F)cc1 (stereo unspecified) | -5% | u | x | -3% | 4% | u
Cc1c(C(=O)N2CCCC(C)(C(=O)NS(=O)(=O)C3CC3)C2)oc2ccccc12 (stereo unspecified) | x | u | -5% | x | x | 4.1µM*
CCOc1cccc(NC(=O)c2sc3nc(-c4ccc(F)cc4)ccc3c2N)c1 | 35µM* | -24% | x | -6% | u | u
COc1ccc(O)cc1CN1CCN(c2ncc(Cc3ccccc3)cn2)CC1 | x | 23µM* | -1% | x | x | 16µM*
CCc1ccc(OCC(=O)NC(C)(C)C)cc1 | 1% | -8% | 0% | 0% | -10% | -1%
COc1ccc(C2Nc3ccccc3C(=O)N2Cc2ccccc2Cl)cc1COc1ccc(NC(C)=O)cc1 (stereo unspecified) | x | x | x | 1% | x | x
COc1ccc(NS(=O)(=O)c2ccc(N3CCCCS3(=O)=O)cc2)cc1Cl | -3% | 8.2µM* | x | 4% | 11% | 4.6µM*
Cn1c2ccccc2c2nnc(SCC(=O)NC3CCCC3)nc21 | -8% | -2% | -4% | x | 6% | u
Cc1ccc(S(=O)(=O)/N=C(\Sc2ccccc2)c2ccccc2)cc1 | -1% | 5.8µM* | u | 4% | u | 6.5µM*
CSCC(=O)N1CCCC(N2CCN(c3cccc(C(F)(F)F)c3)CC2)C1 (stereo unspecified) | -2% | -28% | -6% | 3% | -8% | u
CCOC(=O)N1CCN(C(=O)c2ccc3c(=O)n(Cc4ccccc4)c(=S)[nH]c3c2)CC1 | -6% | -16% | 4% | 6% | -10% | 0%
SMILES | GCN5L2 inh | DT40 TDP1 CPT | PLK1 PBD inh | TDP1 inh | VDR inh | TDP1 cell noCPT
NS(=O)(=O)c1cccc(NC(=O)c2cc(=O)c3ccccc3o2)c1 | -19% | 12% | -1% | 5% | -9% | -19%
Cc1ccc2c(c1)C1CN(C)CCC1N2S(=O)(=O)c1cccc(C(F)(F)F)c1 (stereo unspecified) | -5% | u | -1% | 0%[56.1 µM] | u | u
CCCCN1C(=O)C(O)(c2c(C)[nH]c3ccccc23)c2cc(Br)ccc21 (stereo unspecified) | -8% | 5.8µM* | x | 7% | -19% | 4.1µM*
COc1ccc(N2CCN(CCC(=O)c3ccc4ccccc4c3)CC2)cc1 | -6% | 18µM* | 6.7µM* | x | 71µM* | 15µM*
Cc1ccc(C(=O)Nc2ccc(-c3nc4ccccc4s3)c(O)c2)c(C)c1 | u | 10µM* | x | 3% | -5% | u
CC1(CC(=O)N/N=C/c2ccc(-c3ccc(Cl)cc3)o2)OCCO1 | -3% | -14% | -5% | 6% | -10% | u
CCCN(CCC)S(=O)(=O)c1ccc(C(=O)Nc2ccc(S(=O)(=O)Nc3nnc(CC)s3)cc2)cc1 | -24% | -21% | u | x | 2% | u
Cc1c(C(=O)Nc2ccccc2)cn2c(nc3ccccc32)c1C#N | -14% | u | -4% | 7% | -23% | u
CCOC(=O)c1ccc(S(=O)(=O)N2CCN(CCC#N)CC2)cc1 | -30% | 1% | -6% | 3% | -3% | -26%
COc1cccc(-c2nc(SCC(=O)NC3CCCC3)c(-c3ccc(C)cc3)[nH]2)c1 | -13% | u | x | 10% | -10% | u
Cn1cc(Br)c(C(=O)N/N=C/c2cccc(OC3CSC3)c2)n1 | 3% | 4% | -10% | 0% | 5% | u
O=C(C=C=Nc1ccccc1)C(=O)N=C=Cc1ccccc1 | -8% | 1.8µM* | -3% | 11% | u | 4.6µM*
Cc1ccc(C2N=C(Nc3nc4ccccc4o3)NC3=C2C(=O)CC(C)(C)C3)cc1 (stereo unspecified) | x | 7.1µM* | x | 0% | -15% | 4.5µM*
